Assay results reported in the supplement of paper PMC11732987, “Enantioselective OTUD7B fragment discovery through chemoproteomics screening and high-throughput optimisation” (Communications Chemistry, 2025).

How the values were obtained:
Assay in all cases: log2 ratio of Biotin-Ahx-Ub-VS probe labelling (compound/DMSO); higher = less target engagement, active = hit call of the paper (q ≤ 0.05, log2 ratio ≤ -1)
Conditions in all cases: treatment time: 3 h
[1] = compound: CCC1N(CCc2sccc12)C(=O)CCl
Method in brief: (§1)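 For activity-based profiling, 495 µg portions of HEK293T lysate in Tris/CHAPS/IGEPAL buffer with protease inhibitors were treated in triplicate with compound at 50 or 200 µM or with DMSO for 3 h. A 1 h incubation with Biotin-Ahx-Ub-VS (0.5 µM final) followed, then NeutrAvidin enrichment, LysC and trypsin digestion and diaPASEF LC-MS/MS. The compound/DMSO base-two log ratios were averaged from median-normalised label-free quantities using an unpaired t-test. Proteins needed at least 2 unique peptides to be included.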

[2] = compound: CN1c2ccccc2C(CS1(=O)=O)NC(=O)CCl
Method in brief: as §1

[3] = compound: Cl.ClCC(=O)N1CCc2ncncc2C1
Method in brief: as §1

[4] = compound: Cl.Cn1ncc2C(CCCc12)NC(=O)CCl
Method in brief: as §1

[5] = compound: ClCC(=O)NC1CCOc2ccccc12
Method in brief: as §1

[6] = compound: ClCC(=O)NC1CCCc2ccccc12
Method in brief: (§2)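 Values are average ratios of compound to vehicle from an unpaired t-test, limited to proteins with at least two unique peptides. HEK293T lysate (495 µg per sample, in Tris/CHAPS/IGEPAL buffer with protease inhibitors) was exposed in triplicate to a concentration series of compound or to vehicle for 3 h, then to Biotin-Ahx-Ub-VS at 0.5 µM final for 1 h. Labelled deubiquitinases were enriched on NeutrAvidin, digested with LysC and trypsin, and analysed by diaPASEF LC-MS/MS. Ratios are given on a log2 scale from Spectronaut label-free protein quantities normalised to the global median.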

[7] = compound: ClCC(=O)N[C@@H]1CCCc2ccccc12
Method in brief: as §2

[8] = compound: ClCC(=O)N[C@H]1CCCc2ccccc12
Method in brief: as §2

[9] = compound: CCC1N(CCc2cc(OC)c(Cl)cc12)C(=O)CCl
Method in brief: as §1

[10] = compound: CCCC1N(CCc2cc(OC)c(OC)cc12)C(=O)CCl
Method in brief: as §1

[11] = compound: CN(Cc1cccc(Br)c1)C(=O)CCl
Method in brief: as §1

[12] = compound: CN(Cc1ccccc1)C(=O)CCl
Method in brief: as §1

[13] = compound: COc1ccc(CN(C)C(=O)CCl)cc1
Method in brief: as §1

[14] = compound: COc1cccc(CN(CCCc2ccccc2)C(=O)CCl)c1
Method in brief: as §1

[15] = compound: ClCC(=O)N1CCc2cc(Cl)c(Cl)cc2C1
Method in brief: as §1

[16] = compound: ClCC(=O)N1CCc2nc(ncc2C1)-c1ccccc1
Method in brief: as §1

[17] = compound: ClCC(=O)N1CCc2nocc2C1
Method in brief: as §1

[18] = compound: ClCC(=O)N1CCc2scc(Br)c2C1
Method in brief: as §1

[19] = compound: ClCC(=O)NC(C1CCCC1)c1cccs1
Method in brief: as §1

Measured: log2 ratio of Biotin-Ahx-Ub-VS probe labelling

USP7 (UniProt Q93009)
Sequence of UniProt Q93009 (Q93009 whole entry, looked up): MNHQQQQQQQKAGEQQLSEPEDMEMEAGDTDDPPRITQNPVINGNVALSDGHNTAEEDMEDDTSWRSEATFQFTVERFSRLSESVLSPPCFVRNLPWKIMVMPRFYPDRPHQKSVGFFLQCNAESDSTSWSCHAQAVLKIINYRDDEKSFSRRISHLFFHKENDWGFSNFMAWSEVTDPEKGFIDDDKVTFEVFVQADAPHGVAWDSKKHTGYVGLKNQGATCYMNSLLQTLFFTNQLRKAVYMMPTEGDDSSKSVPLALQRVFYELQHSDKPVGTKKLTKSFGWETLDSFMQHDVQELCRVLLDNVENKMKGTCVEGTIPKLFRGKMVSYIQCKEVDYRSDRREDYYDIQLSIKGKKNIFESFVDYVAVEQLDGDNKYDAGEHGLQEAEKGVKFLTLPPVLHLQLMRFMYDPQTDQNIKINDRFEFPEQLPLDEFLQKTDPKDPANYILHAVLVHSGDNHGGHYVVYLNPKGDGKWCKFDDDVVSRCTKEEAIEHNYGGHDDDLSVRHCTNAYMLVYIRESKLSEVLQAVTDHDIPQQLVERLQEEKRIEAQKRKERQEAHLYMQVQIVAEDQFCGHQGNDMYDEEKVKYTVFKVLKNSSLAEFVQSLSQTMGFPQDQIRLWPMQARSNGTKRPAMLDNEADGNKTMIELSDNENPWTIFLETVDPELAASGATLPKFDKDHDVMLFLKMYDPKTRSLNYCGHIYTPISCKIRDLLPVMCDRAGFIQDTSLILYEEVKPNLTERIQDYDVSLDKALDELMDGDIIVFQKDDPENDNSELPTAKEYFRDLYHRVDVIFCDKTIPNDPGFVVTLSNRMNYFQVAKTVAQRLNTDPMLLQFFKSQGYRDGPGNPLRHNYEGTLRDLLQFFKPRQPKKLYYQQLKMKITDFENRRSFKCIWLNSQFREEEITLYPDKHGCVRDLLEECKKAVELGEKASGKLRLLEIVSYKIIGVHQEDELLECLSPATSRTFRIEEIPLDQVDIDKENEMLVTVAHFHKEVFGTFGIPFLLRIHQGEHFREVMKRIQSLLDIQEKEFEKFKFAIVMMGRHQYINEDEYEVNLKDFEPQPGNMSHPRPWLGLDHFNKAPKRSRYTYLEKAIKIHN
inactive: [1]; compound concentration: 50uM -0.421 | [2]; compound concentration: 50uM -0.133 | [2]; compound concentration: 200uM -0.121 | [3]; compound concentration: 50uM -0.0285 | [3]; compound concentration: 200uM -0.558 | [4]; compound concentration: 50uM 0.09 | [4]; compound concentration: 200uM -0.0475 | [5]; compound concentration: 50uM -0.0159 | [5]; compound concentration: 200uM -0.18 | [6]; compound concentration: 0.78uM -0.0291 | [6]; compound concentration: 1.56uM 0.0294 | [6]; compound concentration: 3.13uM -0.0887 | [6]; compound concentration: 6.25uM -0.0846 | [6]; compound concentration: 12.5uM -0.0893 | [6]; compound concentration: 25uM -0.157 | [6]; compound concentration: 50uM -0.0846 | [6]; compound concentration: 100uM -0.00996 | [6]; compound concentration: 200uM -0.173 | [7]; compound concentration: 0.78uM -0.245 | [7]; compound concentration: 1.56uM -0.104 | [7]; compound concentration: 3.13uM -0.126 | [7]; compound concentration: 6.25uM -0.0886 | [7]; compound concentration: 12.5uM -0.122 | [7]; compound concentration: 25uM -0.125 | [7]; compound concentration: 50uM -0.161 | [7]; compound concentration: 100uM -0.145 | [7]; compound concentration: 200uM -0.261 | [8]; compound concentration: 0.78uM -0.0919 | [8]; compound concentration: 1.56uM -0.155 | [8]; compound concentration: 3.13uM -0.109 | [8]; compound concentration: 6.25uM 0.00463 | [8]; compound concentration: 12.5uM -0.0828 | [8]; compound concentration: 25uM -0.0804 | [8]; compound concentration: 50uM -0.017 | [8]; compound concentration: 100uM -0.124 | [8]; compound concentration: 200uM -0.255 | [9]; compound concentration: 50uM -0.321 | [10]; compound concentration: 50uM -0.397 | [11]; compound concentration: 50uM -0.88 | [12]; compound concentration: 50uM -0.517 | [13]; compound concentration: 50uM -0.358 | [14]; compound concentration: 50uM -0.387 | [16]; compound concentration: 50uM -0.461 | [17]; compound concentration: 50uM -0.316 | [17]; compound concentration: 200uM -0.618 | [18]; compound concentration: 50uM -0.698 | [19]; compound concentration: 50uM 0.0363 | [19]; compound concentration: 200uM -0.1
active: [1]; compound concentration: 200uM -1.24 | [9]; compound concentration: 200uM -1.17 | [10]; compound concentration: 200uM -1.18 | [11]; compound concentration: 200uM -1.84 | [12]; compound concentration: 200uM -1.2 | [13]; compound concentration: 200uM -1.04 | [14]; compound concentration: 200uM -1.22 | [15]; compound concentration: 50uM -1.57 | [15]; compound concentration: 200uM -2.52 | [16]; compound concentration: 200uM -1.58 | [18]; compound concentration: 200uM -2.08

USP42 (UniProt Q9H9J4)
Sequence of UniProt Q9H9J4 (Q9H9J4 whole entry): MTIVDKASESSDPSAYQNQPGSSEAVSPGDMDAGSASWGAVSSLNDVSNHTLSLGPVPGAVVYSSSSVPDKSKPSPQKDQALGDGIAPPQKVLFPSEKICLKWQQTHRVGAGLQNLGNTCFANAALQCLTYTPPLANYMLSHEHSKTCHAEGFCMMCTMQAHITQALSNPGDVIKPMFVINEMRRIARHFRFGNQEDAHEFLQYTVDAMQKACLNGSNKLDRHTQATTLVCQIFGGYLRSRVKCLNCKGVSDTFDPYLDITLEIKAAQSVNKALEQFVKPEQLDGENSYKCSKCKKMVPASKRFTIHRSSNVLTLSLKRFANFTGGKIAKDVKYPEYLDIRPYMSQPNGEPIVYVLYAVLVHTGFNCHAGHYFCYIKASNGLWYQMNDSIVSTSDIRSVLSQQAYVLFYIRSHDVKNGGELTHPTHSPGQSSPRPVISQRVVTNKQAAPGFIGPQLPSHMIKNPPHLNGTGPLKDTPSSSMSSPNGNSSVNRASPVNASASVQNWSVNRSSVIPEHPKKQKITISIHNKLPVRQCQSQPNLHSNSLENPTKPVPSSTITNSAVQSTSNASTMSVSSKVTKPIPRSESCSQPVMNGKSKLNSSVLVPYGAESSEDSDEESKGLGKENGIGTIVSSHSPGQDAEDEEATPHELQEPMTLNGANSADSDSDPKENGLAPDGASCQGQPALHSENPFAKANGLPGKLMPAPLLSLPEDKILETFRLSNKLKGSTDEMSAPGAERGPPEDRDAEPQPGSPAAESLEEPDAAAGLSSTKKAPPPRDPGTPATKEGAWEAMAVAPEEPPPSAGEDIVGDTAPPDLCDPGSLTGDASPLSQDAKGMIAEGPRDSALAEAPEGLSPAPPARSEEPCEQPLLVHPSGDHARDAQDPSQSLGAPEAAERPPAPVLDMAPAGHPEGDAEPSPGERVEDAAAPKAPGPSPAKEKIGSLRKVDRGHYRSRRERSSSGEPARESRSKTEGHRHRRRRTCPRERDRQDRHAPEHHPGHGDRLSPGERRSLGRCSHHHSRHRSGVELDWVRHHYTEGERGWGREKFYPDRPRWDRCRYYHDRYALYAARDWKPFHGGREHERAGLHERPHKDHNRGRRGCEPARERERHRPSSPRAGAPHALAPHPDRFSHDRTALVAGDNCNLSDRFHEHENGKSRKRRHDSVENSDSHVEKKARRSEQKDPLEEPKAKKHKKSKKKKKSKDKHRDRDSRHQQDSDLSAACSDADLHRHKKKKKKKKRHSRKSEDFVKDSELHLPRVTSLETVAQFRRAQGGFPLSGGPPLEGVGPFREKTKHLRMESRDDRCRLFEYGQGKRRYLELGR
inactive: [1]; compound concentration: 50uM 0.0875 | [1]; compound concentration: 200uM 0.424 | [2]; compound concentration: 50uM 0.125 | [2]; compound concentration: 200uM 0.131 | [3]; compound concentration: 50uM 0.0642 | [3]; compound concentration: 200uM 0.249 | [4]; compound concentration: 50uM -0.167 | [4]; compound concentration: 200uM 0.115 | [5]; compound concentration: 50uM -0.093 | [5]; compound concentration: 200uM 0.371 | [6]; compound concentration: 0.78uM -0.0166 | [6]; compound concentration: 1.56uM -0.0953 | [6]; compound concentration: 3.13uM -0.0821 | [6]; compound concentration: 6.25uM -0.0491 | [6]; compound concentration: 12.5uM -0.106 | [6]; compound concentration: 25uM -0.0142 | [6]; compound concentration: 50uM -0.0733 | [6]; compound concentration: 100uM 0.00602 | [6]; compound concentration: 200uM -0.207 | [7]; compound concentration: 0.78uM 0.0511 | [7]; compound concentration: 1.56uM 0.0688 | [7]; compound concentration: 3.13uM 0.0123 | [7]; compound concentration: 6.25uM 0.154 | [7]; compound concentration: 12.5uM -0.0261 | [7]; compound concentration: 25uM 0.0226 | [7]; compound concentration: 50uM -0.157 | [7]; compound concentration: 100uM 0.109 | [7]; compound concentration: 200uM 0.00814 | [8]; compound concentration: 0.78uM -0.186 | [8]; compound concentration: 1.56uM -0.0565 | [8]; compound concentration: 3.13uM -0.196 | [8]; compound concentration: 6.25uM -0.273 | [8]; compound concentration: 12.5uM -0.0469 | [8]; compound concentration: 25uM 0.0215 | [8]; compound concentration: 50uM -0.0548 | [8]; compound concentration: 100uM 0.132 | [8]; compound concentration: 200uM -0.0982 | [9]; compound concentration: 50uM -0.199 | [9]; compound concentration: 200uM 0.281 | [10]; compound concentration: 50uM -0.0757 | [10]; compound concentration: 200uM 0.0626 | [11]; compound concentration: 50uM 0.0496 | [11]; compound concentration: 200uM 0.397 | [12]; compound concentration: 50uM -0.0195 | [12]; compound concentration: 200uM 0.165 | [13]; compound concentration: 50uM -0.0749 | [13]; compound concentration: 200uM 0.205 | [14]; compound concentration: 50uM 0.0537 | [14]; compound concentration: 200uM 0.284 | [15]; compound concentration: 50uM 0.0405 | [15]; compound concentration: 200uM 0.669 | [16]; compound concentration: 50uM -0.0528 | [16]; compound concentration: 200uM 0.104 | [17]; compound concentration: 50uM 0.0476 | [17]; compound concentration: 200uM 0.187 | [18]; compound concentration: 50uM 0.182 | [18]; compound concentration: 200uM 0.44 | [19]; compound concentration: 50uM -0.428 | [19]; compound concentration: 200uM 0.159
